Reference: PubChem BioAssay AID1159580 (chemical genetic matrix, 2015)
The whole screen tested about 5,500 compounds, of which about 2,000 (36%) were called active. Roughly 18% stayed inconclusive and do not appear here. Rule as the data show it: active = normalized growth mostly below about 0.91 (no sharp cut-off); inconclusive = no clear call, values can overlap the other calls; inactive = mostly above about 0.92. Some of the results follow.

Assay: chemical genetic growth profiling, strain panel (AID 1159580);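 also: tested at 20 µM; growth read once vehicle control cultures reached saturation at 30 °C; 1 = growth at the plate median or of vehicle wells; lower values mean less growth of the strain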
Settings: growth OD

Measured: normalized growth

CC(=O)[O][Hg][c]1ccccc1
active: S. cerevisiae deletion strains, locus YJR066W, strain TOR1, stronger effect = lower value 0.00688 | S. cerevisiae deletion strains, locus YJR075W, strain HOC1, stronger effect = lower value 0.0645 | S. cerevisiae deletion strains, locus YKL009W, strain mrt4, stronger effect = lower value 0.0761 | S. cerevisiae deletion strains, locus YKL068W, stronger effect = lower value 0.0552 | S. cerevisiae deletion strains, locus YKL085W, strain MDH1 (second series), stronger effect = lower value 0.0536 | S. cerevisiae deletion strains, locus YKL085W, strain MDH1, stronger effect = lower value 0.0536 | S. cerevisiae deletion strains, locus YKL160W, strain elf1, stronger effect = lower value 0.0629 | S. cerevisiae deletion strains, locus YKL190W, strain CNB1, stronger effect = lower value 0.0488 | S. cerevisiae deletion strains, locus YKR001C, strain vps1, stronger effect = lower value 0.0636 | S. cerevisiae deletion strains, locus YKR026C, strain gcn3, stronger effect = lower value 0.0658 | S. cerevisiae deletion strains, locus YKR091W, strain srl3, stronger effect = lower value 0.0596 | S. cerevisiae deletion strains, locus YLL001W, strain dnm1, stronger effect = lower value 0.0611 | S. cerevisiae deletion strains, locus YLL026W, stronger effect = lower value 0.0582 | S. cerevisiae deletion strains, locus YLL041C, strain sdh2, stronger effect = lower value 0.0595 | S. cerevisiae deletion strains, locus YLR027C, strain aat2, stronger effect = lower value 0.0573 | S. cerevisiae deletion strains, locus YLR039C, strain RIC1, stronger effect = lower value 0.0904 | S. cerevisiae deletion strains, locus YLR058C, strain SHM2, stronger effect = lower value 0.0508 | S. cerevisiae deletion strains, locus YLR102C, strain apc9, stronger effect = lower value 0.0618 | S. cerevisiae deletion strains, locus YLR113W, strain HOG1, stronger effect = lower value 0.158 | S. cerevisiae deletion strains, locus YLR221C, strain rsa3, stronger effect = lower value 0.0629 | S. cerevisiae deletion strains, locus YLR258W, strain gsy2, stronger effect = lower value 0.0604 | S. cerevisiae deletion strains, locus YLR262C, strain YPT6 (second series), stronger effect = lower value 0.0742 | S. cerevisiae deletion strains, locus YLR262C, strain YPT6, stronger effect = lower value 0.103 | S. cerevisiae deletion strains, locus YLR268W, strain sec22, stronger effect = lower value 0.0681 | S. cerevisiae deletion strains, locus YLR320W, strain mms22, stronger effect = lower value 0.0826 | S. cerevisiae deletion strains, locus YLR330W, strain CHS5, stronger effect = lower value 0.0544 | S. cerevisiae deletion strains, locus YLR342W, strain FKS1 (second series), stronger effect = lower value 0.0755 | S. cerevisiae deletion strains, locus YLR342W, strain FKS1, stronger effect = lower value 0.0633 | S. cerevisiae deletion strains, locus YLR357W, strain rsc2, stronger effect = lower value 0.127 | S. cerevisiae deletion strains, locus YLR370C, strain arc18, stronger effect = lower value 0.0626 | S. cerevisiae deletion strains, locus YLR371W, strain rom2, stronger effect = lower value 0.0637 | S. cerevisiae deletion strains, locus YLR384C, strain iki3, stronger effect = lower value 0.0624 | S. cerevisiae deletion strains, locus YLR418C, strain cdc73, stronger effect = lower value 0.0951 | S. cerevisiae deletion strains, locus YML016C, strain PPZ1, stronger effect = lower value 0.0524 | S. cerevisiae deletion strains, locus YML032C, strain rad52, stronger effect = lower value 0.0836 | S. cerevisiae deletion strains, locus YML120C, strain ndi1, stronger effect = lower value 0.0619 | S. cerevisiae deletion strains, locus YML124C, strain tub3, stronger effect = lower value 0.0593 | S. cerevisiae deletion strains, locus YMR058W, strain fet3, stronger effect = lower value 0.0602 | S. cerevisiae deletion strains, locus YMR078C, strain ctf18, stronger effect = lower value 0.0736 | S. cerevisiae deletion strains, locus YMR125W, strain sto1, stronger effect = lower value 0.0779 | S. cerevisiae deletion strains, locus YMR129W, stronger effect = lower value 0.0611 | S. cerevisiae deletion strains, locus YMR205C, strain PFK2, stronger effect = lower value 0.0858 | S. cerevisiae deletion strains, locus YMR223W, strain ubp8, stronger effect = lower value 0.0679 | S. cerevisiae deletion strains, locus YMR231W, strain pep5, stronger effect = lower value 0.0683 | S. cerevisiae deletion strains, locus YMR263W, strain SAP30, stronger effect = lower value 0.0622 | S. cerevisiae deletion strains, locus YMR307W, strain GAS1, stronger effect = lower value 0.119 | S. cerevisiae deletion strains, locus YNL067W, strain RPL9B, stronger effect = lower value 0.0529 | S. cerevisiae deletion strains, locus YNL071W, strain lat1, stronger effect = lower value 0.0614 | S. cerevisiae deletion strains, locus YNL128W, strain TEP1, stronger effect = lower value 0.0633 | S. cerevisiae deletion strains, locus YNL153C, strain GIM3, stronger effect = lower value 0.0495 | S. cerevisiae deletion strains, locus YNL183C, strain NPR1, stronger effect = lower value -0.000716 | S. cerevisiae deletion strains, locus YNL209W, strain ssb2, stronger effect = lower value 0.0586 | S. cerevisiae deletion strains, locus YNL233W, strain BNI4, stronger effect = lower value 0.0544 | S. cerevisiae deletion strains, locus YNL248C, strain rpa49, stronger effect = lower value 0.0785 | S. cerevisiae deletion strains, locus YNL250W, strain rad50, stronger effect = lower value 0.0635 | S. cerevisiae deletion strains, locus YNL271C, strain bni1, stronger effect = lower value 0.0615 | S. cerevisiae deletion strains, locus YNL298W, strain CLA4, stronger effect = lower value 0.0614 | S. cerevisiae deletion strains, locus YNL307C, strain MCK1, stronger effect = lower value 0.0689 | S. cerevisiae deletion strains, locus YNL322C, strain KRE1 (second series), stronger effect = lower value 0.0671 | S. cerevisiae deletion strains, locus YNL322C, strain KRE1, stronger effect = lower value 0.0528 | S. cerevisiae deletion strains, locus YNR049C, strain mso1, stronger effect = lower value 0.0595 | S. cerevisiae deletion strains, locus YNR052C, strain pop2, stronger effect = lower value 0.0629 | S. cerevisiae deletion strains, locus YOL006C, strain TOP1, stronger effect = lower value 0.102 | S. cerevisiae deletion strains, locus YOL147C, strain pex11, stronger effect = lower value 0.058 | S. cerevisiae deletion strains, locus YOR001W, strain rrp6, stronger effect = lower value 0.0684 | S. cerevisiae deletion strains, locus YOR061W, strain CKA2, stronger effect = lower value 0.0465 | S. cerevisiae deletion strains, locus YOR069W, strain VPS5, stronger effect = lower value 0.0482 | S. cerevisiae deletion strains, locus YOR070C, strain gyp1, stronger effect = lower value 0.0606 | S. cerevisiae deletion strains, locus YOR080W, strain dia2, stronger effect = lower value 0.0661 | S. cerevisiae deletion strains, locus YOR083W, strain WHI5, stronger effect = lower value 0.0628 | S. cerevisiae deletion strains, locus YOR106W, strain vam3, stronger effect = lower value 0.0631 | S. cerevisiae deletion strains, locus YOR136W, strain idh2, stronger effect = lower value 0.0713 | S. cerevisiae deletion strains, locus YOR144C, strain elg1, stronger effect = lower value 0.0581 | S. cerevisiae deletion strains, locus YOR184W, strain ser1, stronger effect = lower value 0.073 | S. cerevisiae deletion strains, locus YOR231W, strain MKK1, stronger effect = lower value 0.132 | S. cerevisiae deletion strains, locus YOR265W, strain rbl2, stronger effect = lower value 0.0563 | S. cerevisiae deletion strains, locus YOR270C, strain vph1, stronger effect = lower value 0.0933 | S. cerevisiae deletion strains, locus YOR290C, strain snf2, stronger effect = lower value 0.0699 | S. cerevisiae deletion strains, locus YOR316C, strain cot1, stronger effect = lower value 0.0597 | S. cerevisiae deletion strains, locus YPL051W, strain arl3, stronger effect = lower value 0.063 | S. cerevisiae deletion strains, locus YPL055C, strain LGE1, stronger effect = lower value 0.076 | S. cerevisiae deletion strains, locus YPL078C, strain atp4, stronger effect = lower value 0.0655 | S. cerevisiae deletion strains, locus YPL106C, strain sse1, stronger effect = lower value 0.1 | S. cerevisiae deletion strains, locus YPL240C, strain hsp82, stronger effect = lower value 0.0559 | S. cerevisiae deletion strains, locus YPL241C, strain CIN2, stronger effect = lower value 0.0515 | S. cerevisiae deletion strains, locus YPL256C, strain CLN2, stronger effect = lower value 0.132 | S. cerevisiae deletion strains, locus YPR119W, strain clb2, stronger effect = lower value 0.0616 | S. cerevisiae deletion strains, locus YPR141C, strain kar3, stronger effect = lower value 0.0673 | S. cerevisiae deletion strains, locus YPR163C, strain tif3, stronger effect = lower value 0.0707 | S. cerevisiae deletion strains, locus YPR167C, strain met16, stronger effect = lower value 0.0616 | S. cerevisiae deletion strains, strain wtn01, stronger effect = lower value 0.0633 | S. cerevisiae strains, strain wild type, stronger effect = lower value 0.0493
